Consider 1 sequence from paper PMC7862700, “An all-to-all approach to the identification of sequence-specific readers for epigenetic DNA modifications on cytosine”.

Assay in all cases: DAPPL (digital affinity profiling via proximity ligation, sequencing); 10 mM Tris-HCl pH 7.5, 50 mM NaCl, 1 mM DTT, 4% glycerol, room temperature, 30 min; GST-TFs on glutathione beads, 16-mer random dsDNA library, 0.1% formaldehyde crosslink after washing; high values mean tight binding
Settings in all cases: protein: recombinant; tags: N-terminal GST; dsDNA, one strand shown

Assay [1] deals with T1, GABPA (Homo sapiens, UniProt Q06546 1-454).
T1 sequence: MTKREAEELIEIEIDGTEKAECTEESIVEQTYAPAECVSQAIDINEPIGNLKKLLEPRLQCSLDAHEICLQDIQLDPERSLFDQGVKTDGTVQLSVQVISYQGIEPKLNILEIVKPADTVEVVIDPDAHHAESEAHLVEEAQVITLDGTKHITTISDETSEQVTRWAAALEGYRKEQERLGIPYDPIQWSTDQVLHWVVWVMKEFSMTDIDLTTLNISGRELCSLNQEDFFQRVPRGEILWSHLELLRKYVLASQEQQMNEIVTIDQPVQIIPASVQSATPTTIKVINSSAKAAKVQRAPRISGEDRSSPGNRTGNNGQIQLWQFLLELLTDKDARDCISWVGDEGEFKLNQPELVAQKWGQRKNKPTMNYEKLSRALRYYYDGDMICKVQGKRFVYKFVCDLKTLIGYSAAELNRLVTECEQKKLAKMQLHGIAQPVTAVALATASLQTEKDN
In outline:
(§1)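 Beads coated with glutathione captured GST-fused human transcription factors that had been expressed in yeast, and the factors were then given DNA barcodes and pooled with a tag-only sample. The pools were incubated with 200 nmole of a random double-stranded 16-mer DNA library in Tris/NaCl/DTT/glycerol buffer for 30 min at room temperature, washed, crosslinked with 0.1% formaldehyde and proximity-ligated with BsaI/T4 ligase at 37 °C for 1 h. PCR amplification and Illumina NextSeq500 sequencing came last. Binding signal is each hexamer's read frequency for a factor divided by its frequency for the tag-only sample.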

For assay [2], the target named is ELF1 (Homo sapiens, UniProt P32519 1-619). The procedure, abridged: as §1
Assay [3] has as its target SPIB (Homo sapiens, UniProt Q01892 1-262). In outline:
as §1

In assay [4] the target is T2, FEV (Homo sapiens, UniProt Q99581 1-238).
T2 sequence: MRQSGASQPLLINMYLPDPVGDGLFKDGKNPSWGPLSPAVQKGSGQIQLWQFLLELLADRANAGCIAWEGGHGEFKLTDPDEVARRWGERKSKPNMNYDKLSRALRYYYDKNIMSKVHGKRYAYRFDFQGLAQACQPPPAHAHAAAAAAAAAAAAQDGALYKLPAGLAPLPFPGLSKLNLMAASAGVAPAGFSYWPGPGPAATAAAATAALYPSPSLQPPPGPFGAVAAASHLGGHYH
The procedure, abridged: as §1

Assay [5] deals with ETV5 (Homo sapiens, UniProt P41161 1-510). In outline:
as §1

Assay [6] deals with ELF4 (Homo sapiens, UniProt Q99607 1-663). The procedure, abridged:
as §1

For assay [7], the target named is T3, ELK4 (Homo sapiens, UniProt P28324-2 1-405).
T3 sequence: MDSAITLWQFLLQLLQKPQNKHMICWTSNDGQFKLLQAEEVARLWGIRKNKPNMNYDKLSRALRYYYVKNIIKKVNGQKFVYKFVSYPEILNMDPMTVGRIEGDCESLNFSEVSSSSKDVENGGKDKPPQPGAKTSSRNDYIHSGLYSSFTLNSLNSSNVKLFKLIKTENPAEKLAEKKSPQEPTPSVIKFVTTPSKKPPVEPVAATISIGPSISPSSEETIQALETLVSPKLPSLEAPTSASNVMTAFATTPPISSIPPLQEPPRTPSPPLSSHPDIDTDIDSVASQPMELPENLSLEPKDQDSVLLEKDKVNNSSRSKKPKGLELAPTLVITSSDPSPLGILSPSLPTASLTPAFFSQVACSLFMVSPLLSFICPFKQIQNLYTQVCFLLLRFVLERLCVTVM
The procedure, abridged:
as §1

Assay [8] concerns the target T4, ETV2 (Homo sapiens, UniProt O00321 1-342).
T4 sequence: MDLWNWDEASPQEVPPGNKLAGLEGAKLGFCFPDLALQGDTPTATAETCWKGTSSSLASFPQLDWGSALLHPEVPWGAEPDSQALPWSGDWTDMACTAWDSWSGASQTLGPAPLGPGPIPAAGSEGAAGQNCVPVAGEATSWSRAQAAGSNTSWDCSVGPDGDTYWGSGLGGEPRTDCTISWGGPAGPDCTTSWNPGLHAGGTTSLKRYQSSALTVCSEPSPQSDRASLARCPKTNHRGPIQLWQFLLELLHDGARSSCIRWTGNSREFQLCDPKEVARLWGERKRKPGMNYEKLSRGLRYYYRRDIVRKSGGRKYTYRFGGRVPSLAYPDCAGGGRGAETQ
In outline: as §1

The target of assay [9] is ETV1 (Homo sapiens, UniProt P50549 1-477). In outline:
as §1

Assay [10] has as its target T5, ETV3L (Homo sapiens, UniProt Q6ZN32 1-361).
T5 sequence: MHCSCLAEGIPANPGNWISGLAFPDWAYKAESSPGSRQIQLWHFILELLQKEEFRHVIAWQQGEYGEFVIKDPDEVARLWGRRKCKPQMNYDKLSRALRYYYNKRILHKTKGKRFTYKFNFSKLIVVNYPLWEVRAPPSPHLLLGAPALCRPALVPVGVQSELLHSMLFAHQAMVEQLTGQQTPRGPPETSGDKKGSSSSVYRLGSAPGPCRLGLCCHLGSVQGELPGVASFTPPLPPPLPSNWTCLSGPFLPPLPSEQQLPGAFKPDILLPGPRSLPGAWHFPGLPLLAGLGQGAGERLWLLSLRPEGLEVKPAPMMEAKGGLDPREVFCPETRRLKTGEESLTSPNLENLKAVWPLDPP
In outline:
as §1

Assay [11] addresses T6, ETS2 (Homo sapiens, UniProt P15036 1-469).
T6 sequence: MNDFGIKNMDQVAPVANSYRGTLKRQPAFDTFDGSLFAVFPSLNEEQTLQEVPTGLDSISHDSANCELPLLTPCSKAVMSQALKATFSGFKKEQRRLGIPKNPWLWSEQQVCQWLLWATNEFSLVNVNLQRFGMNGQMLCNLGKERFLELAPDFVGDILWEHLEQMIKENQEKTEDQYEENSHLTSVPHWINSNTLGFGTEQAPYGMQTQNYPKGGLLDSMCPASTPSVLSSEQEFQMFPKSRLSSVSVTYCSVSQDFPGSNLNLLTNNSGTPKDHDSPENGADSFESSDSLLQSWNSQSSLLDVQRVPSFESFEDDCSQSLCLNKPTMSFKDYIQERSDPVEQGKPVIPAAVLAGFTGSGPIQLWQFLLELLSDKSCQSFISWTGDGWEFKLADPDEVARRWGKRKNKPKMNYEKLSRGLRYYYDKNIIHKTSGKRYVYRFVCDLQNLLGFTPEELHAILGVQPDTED
The procedure, abridged: as §1

The target in assay [12] is T7, ETV7 (Homo sapiens, UniProt Q9Y603 1-341).
T7 sequence: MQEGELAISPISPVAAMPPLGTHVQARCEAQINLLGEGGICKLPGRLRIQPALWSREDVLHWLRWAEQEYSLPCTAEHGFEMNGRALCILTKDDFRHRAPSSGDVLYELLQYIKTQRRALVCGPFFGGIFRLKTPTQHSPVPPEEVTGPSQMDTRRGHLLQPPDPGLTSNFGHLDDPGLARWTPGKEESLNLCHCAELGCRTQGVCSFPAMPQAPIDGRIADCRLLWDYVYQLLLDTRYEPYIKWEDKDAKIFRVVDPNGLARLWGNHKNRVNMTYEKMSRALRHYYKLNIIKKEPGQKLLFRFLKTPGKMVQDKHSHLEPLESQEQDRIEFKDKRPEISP
In outline: as §1

The target of assay [13] is T8, ETV3 (Homo sapiens, UniProt P41162-2 1-143).
T8 sequence: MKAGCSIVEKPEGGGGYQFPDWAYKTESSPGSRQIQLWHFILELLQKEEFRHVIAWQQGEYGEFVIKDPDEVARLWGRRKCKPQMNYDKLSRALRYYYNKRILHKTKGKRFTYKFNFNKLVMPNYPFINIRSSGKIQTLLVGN
In outline:
as §1

The target in assay [14] is ETV6 (Homo sapiens, UniProt P41212 1-452). The procedure, abridged:
as §1

Sequence of ELF1 (P32519 whole entry): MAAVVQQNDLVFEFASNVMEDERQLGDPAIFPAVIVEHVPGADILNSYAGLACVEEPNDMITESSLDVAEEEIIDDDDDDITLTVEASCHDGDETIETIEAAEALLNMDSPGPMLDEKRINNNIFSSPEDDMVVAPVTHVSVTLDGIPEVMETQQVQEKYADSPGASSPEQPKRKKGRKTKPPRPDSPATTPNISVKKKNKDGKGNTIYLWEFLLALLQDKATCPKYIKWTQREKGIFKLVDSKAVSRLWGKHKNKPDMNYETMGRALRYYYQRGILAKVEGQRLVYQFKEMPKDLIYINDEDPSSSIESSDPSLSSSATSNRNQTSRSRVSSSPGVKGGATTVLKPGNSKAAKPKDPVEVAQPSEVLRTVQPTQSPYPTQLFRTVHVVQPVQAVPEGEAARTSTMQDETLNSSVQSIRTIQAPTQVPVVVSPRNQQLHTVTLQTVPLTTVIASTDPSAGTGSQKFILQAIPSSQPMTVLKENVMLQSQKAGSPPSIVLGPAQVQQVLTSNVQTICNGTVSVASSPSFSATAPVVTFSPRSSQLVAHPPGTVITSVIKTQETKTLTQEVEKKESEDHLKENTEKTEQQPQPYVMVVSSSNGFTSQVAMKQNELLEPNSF
Sequence of ETV1 (P50549 whole entry): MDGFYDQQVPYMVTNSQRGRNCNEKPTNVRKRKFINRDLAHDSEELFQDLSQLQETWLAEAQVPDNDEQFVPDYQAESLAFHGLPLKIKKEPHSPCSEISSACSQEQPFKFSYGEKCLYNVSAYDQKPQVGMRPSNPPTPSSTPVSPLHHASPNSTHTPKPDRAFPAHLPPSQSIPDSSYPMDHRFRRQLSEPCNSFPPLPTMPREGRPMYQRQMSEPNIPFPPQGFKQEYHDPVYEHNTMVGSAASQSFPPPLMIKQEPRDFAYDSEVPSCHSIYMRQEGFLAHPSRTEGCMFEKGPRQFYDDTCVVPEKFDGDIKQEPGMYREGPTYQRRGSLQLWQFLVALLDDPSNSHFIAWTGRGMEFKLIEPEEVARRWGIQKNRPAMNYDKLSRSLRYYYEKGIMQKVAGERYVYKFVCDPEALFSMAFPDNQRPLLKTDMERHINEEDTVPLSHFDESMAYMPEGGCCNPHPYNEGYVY
Sequence of SPIB (Q01892 whole entry): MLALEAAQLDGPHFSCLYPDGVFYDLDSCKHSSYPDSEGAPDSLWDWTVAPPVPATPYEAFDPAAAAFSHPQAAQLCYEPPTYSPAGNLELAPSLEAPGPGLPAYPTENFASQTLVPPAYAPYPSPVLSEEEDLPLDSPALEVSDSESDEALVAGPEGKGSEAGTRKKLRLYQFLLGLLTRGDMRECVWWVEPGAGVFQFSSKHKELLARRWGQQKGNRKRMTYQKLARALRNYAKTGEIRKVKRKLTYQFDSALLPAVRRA
Sequence of ETV6 (P41212 whole entry): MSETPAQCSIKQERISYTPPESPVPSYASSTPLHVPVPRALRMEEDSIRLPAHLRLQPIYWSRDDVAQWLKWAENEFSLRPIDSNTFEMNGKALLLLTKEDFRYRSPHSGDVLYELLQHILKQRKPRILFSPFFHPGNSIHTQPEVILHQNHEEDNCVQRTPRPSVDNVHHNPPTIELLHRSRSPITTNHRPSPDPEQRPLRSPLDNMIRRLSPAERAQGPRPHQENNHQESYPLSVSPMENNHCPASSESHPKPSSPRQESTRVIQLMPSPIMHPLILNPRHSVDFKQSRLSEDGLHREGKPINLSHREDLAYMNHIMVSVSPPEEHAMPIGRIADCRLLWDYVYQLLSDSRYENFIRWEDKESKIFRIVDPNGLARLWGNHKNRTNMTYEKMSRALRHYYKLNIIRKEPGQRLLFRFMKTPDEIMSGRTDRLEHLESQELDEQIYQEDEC
Sequence of ELF4 (Q99607 whole entry): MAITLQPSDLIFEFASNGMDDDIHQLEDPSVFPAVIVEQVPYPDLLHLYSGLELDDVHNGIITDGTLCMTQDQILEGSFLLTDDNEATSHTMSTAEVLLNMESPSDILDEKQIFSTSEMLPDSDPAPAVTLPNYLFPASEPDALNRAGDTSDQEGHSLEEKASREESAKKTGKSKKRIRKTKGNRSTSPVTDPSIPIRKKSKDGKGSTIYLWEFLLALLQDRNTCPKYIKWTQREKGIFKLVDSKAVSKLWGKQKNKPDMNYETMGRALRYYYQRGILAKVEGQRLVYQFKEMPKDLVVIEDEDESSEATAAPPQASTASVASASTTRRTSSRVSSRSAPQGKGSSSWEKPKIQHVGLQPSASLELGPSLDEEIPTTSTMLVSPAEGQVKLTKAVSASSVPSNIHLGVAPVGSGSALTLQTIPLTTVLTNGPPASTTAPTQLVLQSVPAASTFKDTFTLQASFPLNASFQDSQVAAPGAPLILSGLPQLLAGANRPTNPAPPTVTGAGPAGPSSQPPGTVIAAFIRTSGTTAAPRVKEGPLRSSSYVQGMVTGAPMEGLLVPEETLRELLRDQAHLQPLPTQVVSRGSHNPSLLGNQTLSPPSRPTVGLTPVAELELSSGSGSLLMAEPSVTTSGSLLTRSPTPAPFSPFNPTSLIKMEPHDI
Sequence of ETV5 (P41161 whole entry): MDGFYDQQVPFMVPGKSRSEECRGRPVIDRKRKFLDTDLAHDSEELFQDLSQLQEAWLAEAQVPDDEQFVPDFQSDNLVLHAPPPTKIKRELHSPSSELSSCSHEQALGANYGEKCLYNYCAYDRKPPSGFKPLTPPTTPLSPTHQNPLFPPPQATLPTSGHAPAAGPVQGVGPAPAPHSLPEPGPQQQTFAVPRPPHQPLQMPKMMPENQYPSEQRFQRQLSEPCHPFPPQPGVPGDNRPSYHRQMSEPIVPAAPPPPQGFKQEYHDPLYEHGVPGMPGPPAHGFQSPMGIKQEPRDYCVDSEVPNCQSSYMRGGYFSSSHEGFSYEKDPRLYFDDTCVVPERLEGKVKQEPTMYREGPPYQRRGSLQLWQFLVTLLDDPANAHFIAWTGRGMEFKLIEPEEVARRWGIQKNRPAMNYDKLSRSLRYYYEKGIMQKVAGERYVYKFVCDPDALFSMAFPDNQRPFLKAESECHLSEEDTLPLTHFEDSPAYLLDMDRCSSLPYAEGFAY

As for CGCGTT, the binding signal in assay [1] is 1.01 fold enrichment (6-mer frequency, TF over GST control); in [2] it was 1.12 fold enrichment (6-mer frequency, TF over GST control); in assay [3], 1.05 fold enrichment (6-mer frequency, TF over GST control); in assay [4] it was 1.09 fold enrichment (6-mer frequency, TF over GST control); in [5], 1.02 fold enrichment (6-mer frequency, TF over GST control); in [6], 1.1 fold enrichment (6-mer frequency, TF over GST control). The binding signal was 1.09 fold enrichment (6-mer frequency, TF over GST control) in [7]; 1.16 fold enrichment (6-mer frequency, TF over GST control) in assay [8]; 1.06 fold enrichment (6-mer frequency, TF over GST control) in assay [9]; 1.15 fold enrichment (6-mer frequency, TF over GST control) in [10]; 1.13 fold enrichment (6-mer frequency, TF over GST control) in assay [11]; 1.02 fold enrichment (6-mer frequency, TF over GST control) in assay [12]. Moreover, the binding signal was 1.03 fold enrichment (6-mer frequency, TF over GST control) in assay [13] and 1.06 fold enrichment (6-mer frequency, TF over GST control) in assay [14].
